Laboratory results from PubChem BioAssay AID371 (SRMLSC, 2006).
In all, about 3,300 compounds went through this assay and about 280 (8.5%) were called active. This excerpt belongs to a sample that is enriched for actives. Unmarked numbers belong to inactive results.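 Rule for the calls: active = mean growth inhibition over the two runs of 50% or more; inactive = mean growth inhibition under 50%.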

Assay: A549 NSCLC cell proliferation inhibitors – ATP luminescence, human non-small cell lung line, primary screen (AID 371);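 note: compound exposure lasted 72 h before the ATP read; 0% = untreated cell signal and 100% = no luminescence left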
Settings: at 10 µM, stronger effect = higher value

SMILES | growth inhibition
Clc1ccc(-n2ncc3c(NCc4ccco4)ncnc32)cc1 | 51.6% (active)
CC1CCc2cc(F)cc3c(O)c(C(=O)NCC4CCCO4)c(=O)n1c23 (stereo unspecified) | 61.9% (active)
Oc1c(I)cc(I)c2cccnc12 | 74.1% (active)
N#CC1=C(N)N2C(=C(C#N)C1c1ccccc1)Sc1ccccc12 (stereo unspecified) | -5.42%
Fc1ccc2[nH]c3c(N4CCSCC4)ncnc3c2c1 | 59.6% (active)
COc1cc(C)nc(Oc2ccc(OCCOc3ccc(C)cc3)nn2)n1 | 6.13%
C=CCOn1c(=O)c(-c2cc3ccccc3o2)[n+]([O-])c2ccccc21 | 8.84%
Cc1ccc(S(=O)(=O)c2cc3c(=O)n4ccccc4nc3n(C)c2=N)cc1 | -2.02%
COc1ccccc1-c1nn2c(-c3ccc(C(C)(C)C)cc3)nnc2s1 | 83.3% (active)
CN1C(=S)SC(N(O)C(=O)Nc2ccccc2)C1(C)C (stereo unspecified) | 8.85%
Cc1ccc(-n2ncc3c(NCc4ccc5c(c4)OCO5)ncnc32)c(C)c1 | 52.8% (active)
CCc1ccc(NC(=O)CSC2=C(C#N)C(c3ccco3)C3=C(CCCC3=O)N2)cc1 (stereo unspecified) | 44.8%
O=C(NC1CCCCC1)[C@H](O)[C@@H](O)C(=O)NC1CCCCC1 | -22.3%
CCOC(=O)/C(C#N)=C1/SC(CCO)C(=O)N1c1ccccc1 (stereo unspecified) | -8.59%
CCOC(=O)COn1c(=O)c(-c2ccc(OC)c(OC)c2)[n+]([O-])c2ccccc21 | 4.28%
O=C(O)C(O)c1ccco1 (stereo unspecified) | 3.07%
CC(C)c1nc(NCCN2CCOCC2)c(C#N)c2c1COC(C)(C)C2 | 20.7%
COC(=O)c1cccc(Nc2cc(C)nc(-c3ccccc3O)n2)c1 | 17.6%
CN(C)CC(O)COc1ccc(C(C)(C)c2ccc(OCC(O)CN(C)C)cc2)cc1 (stereo unspecified) | 89.2% (active)
CNCCC=C1c2ccccc2CCc2ccccc21 | 79.8% (active)
CN(C)CCCn1c(NC(=O)C2CCCCC2)nc2ccccc21 | 1.53%
CC(C)C1C(C#N)=C(N)Oc2n[nH]c(C(C)(C)C)c21 (stereo unspecified) | -3.11%
N#Cc1c(NCCN)nc(NCc2ccccc2)c2c1CCN(Cc1ccccc1)C2 | 91.8% (active)
N#Cc1nc(-c2cccs2)oc1NCc1ccccc1Cl | 16.3%

SMILES | growth inhibition
O=C(O)CCSc1ccc2ccccc2n1 | 1.45%
COc1cccc(C2C(C#N)=C(N)Oc3cc(C)[nH]c(=O)c32)c1OC (stereo unspecified) | 2.31%
O/N=C1\CCc2cc(Cl)ccc21 | -5.2%
O=C1c2ccccc2C(=O)C1c1ccc2ccccc2n1 | 74.9% (active)
CCc1cn([C@H]2C[C@H](O)[C@@H](CO)O2)c(=O)[nH]c1=O | 29.9%
CCOC(=O)c1cc2c(=O)n3cccc(C)c3nc2n(CCc2ccccc2)c1=N | 16.5%
CCC(=O)Oc1ccc(/C(CC)=C(\CC)c2ccc(OC(=O)CC)cc2)cc1 | 71.7% (active)
COc1cc(/C=C/C(=O)CC(=O)/C=C/c2ccc(O)c(OC)c2)ccc1O | 75.3% (active)
CC(=O)O[C@]1(C(C)=O)CC[C@H]2[C@@H]3C=C(Cl)C4=CC(=O)CC[C@]4(C)[C@H]3CC[C@@]21C | 52.6% (active)
Cc1cc2ccccc2cc(C)c1=O | 9.2%
O=C(NCc1cccnc1)c1ccc(=O)oc1 | -2.22%
N#CC1=C(SCC(=O)c2ccc(Cl)cc2)NC2=C(C(=O)CCC2)C1c1ccco1 (stereo unspecified) | 80% (active)
CCOC(=O)C1/C(=N\O)CC(C)(O)C(C(=O)OCC)C1c1ccc(OC)c(OC)c1 (stereo unspecified) | 2.33%
CC1(C)Cc2nc3sc4c(N(CCO)CCO)ncnc4c3cc2CO1 | 2.92%
CCO/C(C)=N/n1c2nc3ccccc3nc2c2c(=O)n(CC(C)C)c(C)nc21 | 3.19%
COc1cc(C(=O)Nc2ccc(O)cc2C(=O)O)ccc1OC(C)=O | 2.72%
CC1(C)CNC(=O)c2sc(N3CCOCC3)nc2C1 | 21.1%
CCSc1nnc(NC(NC(=O)c2ccco2)(C(F)(F)F)C(F)(F)F)s1 | -2.3%
OC(CCN1CCCCC1)(c1ccccc1)C1CCCCC1 (stereo unspecified) | 1.96%
Cc1cn([C@H]2C[C@H](N=[N+]=[N-])[C@@H](CO)O2)c(=O)[nH]c1=O | 7.02%
COC(=O)c1cc(Br)c(=O)n(Cc2ccc3c(c2)OCO3)c1 | 9.14%
COc1ccccc1-c1nnc2n1N=C(c1ccc(O)c(O)c1)CS2 | 74.4% (active)
CC1(C)Cc2c(c(N3CCCCC3)[nH]c(=S)c2C#N)CS1 | 4.02%
CCCc1cc(NCCN2CCOCC2)n2c(nc3ccccc32)c1C#N | 6.32%

SMILES | growth inhibition
COc1cc(C)nc(Oc2ccc(=O)n(C)n2)n1 | -3.96%
Cc1nc(N2CCOCC2)c(C#N)c2c1COC(C)(C)C2 | 12.7%
Nc1ncnc2c1ncn2[C@@H]1O[C@H](CO)[C@@H](O)[C@H]1O | 1.29%
CC(COc1ccccc1)NC(C)C(O)c1ccc(O)cc1 (stereo unspecified) | 4.38%
COc1cccc(OC)c1-c1nn2c(-c3ccccc3Cl)nnc2s1 | 21%
Cn1c(NCCN2CCCCC2)cc(=O)n(C)c1=O | -1.36%
CC[C@H]1CN2CCc3cc(OC)c(OC)cc3[C@@H]2C[C@@H]1C[C@H]1NCCc2cc(OC)c(OC)cc21 | 78.5% (active)
O=C(O)c1cnn2c(C(F)(F)F)cc(-c3ccco3)nc12 | -1.5%
CCN(CC)CCNC(=O)c1ccccc1N | 2.63%
COc1cccc(-c2nc(NC(C)C)c3ccccc3n2)c1O | 77.9% (active)
Cc1c(C)n(C(=O)CSc2nccn2C)c2ccccc12 | -7.69%
CCc1c(C(=O)O)[nH]c2ccc(Br)cc12 | 6.3%
COc1cccc(-c2nc(NCC3CCCO3)c3ccccc3n2)c1O (stereo unspecified) | 83.8% (active)
COc1ccc(Oc2nc3c(c(=O)n(C)c(=O)n3C)n2Cc2cccc(OC)c2)cc1 | 27.7%
O=C(NCCN1CCOCC1)c1cc2n(n1)C(C(F)(F)F)CC(c1ccc(F)cc1)N2 (stereo unspecified) | 2.7%
N#Cc1c(-c2ccccc2Cl)cc(C2CC2)nc1N | 11.8%
CN1CCN(Cc2c(O)ccc3c(-c4ccccc4)cc(=O)oc23)CC1 | 8.11%
O=C(Cc1cscn1)c1ccc(O)cc1O | 2.87%
COc1ccc([C@@H]2Sc3ccccc3N(CCN(C)C)C(=O)[C@@H]2OC(C)=O)cc1 | 15.1%
Cc1ccc(C(=O)NCC(C)(C)O)cc1 | 4.92%
CCCc1cc(=O)oc2c(CN3CCN(C)CC3)c(O)c(Cl)cc12 | 1.1%
CCN1CCN(c2nc3c(C)cccn3c(=O)c2/C=C(\C#N)S(=O)(=O)c2ccc(C)cc2)CC1 | 1.14%
CCOC(=O)N1CC=C2C(C#N)=C(N)C(C#N)(C#N)[C@H](c3cccs3)[C@H]2C1 | 8.61%
CC1(C)Cc2c(C#N)c(N3CCOCC3)nc(Cc3ccccc3)c2CO1 | 16.7%

SMILES | growth inhibition
C#CC1CN(Cc2ccccc2)CC(C#C)N1C (stereo unspecified) | 4.27%
CC(C)c1nc2n[nH]c(N)c2c2c1CCC2 | -2.18%
CCCC(CCC(=O)Nc1ccc(C(=O)OC)cc1)C(=O)O (stereo unspecified) | 5.31%
Cc1c(C(=O)O)c(=S)sn1CCOc1ccccc1 | 3.85%
CCOC(=O)c1[nH]c2ccc(OC)cc2c1NC(=O)CN1CCN(c2ccccn2)CC1 | 0.14%
COc1ccccc1-c1nn2c(-c3ccco3)nnc2s1 | 21.8%
CCCOc1cccc(C2C(C(=O)c3ccc(C)o3)=C(O)C(=O)N2CCCN(C)C)c1 (stereo unspecified) | 2.48%
O=C(Cc1ccc(Cl)cc1)Nc1cccc(-c2nnc(-c3ccco3)o2)c1 | 20.9%
CCCCc1[nH]c(=O)c(C#N)c2c1CSC(C)(C)C2 | 7.58%
Cc1ccc(C(C)C)c(OCCNc2nc3c(c(=O)n(C)c(=O)n3C)n2C)c1 | 20.2%
COC(=O)C1=C(N)Oc2cc(C)oc(=O)c2C1c1ccncc1 (stereo unspecified) | -1.55%
Oc1c(Cl)cc(Cl)cc1Sc1cc(Cl)cc(Cl)c1O | 82.9% (active)
Cc1ccc(-n2ncc3c(NCc4cccnc4)ncnc32)c(C)c1 | 30.4%
Cc1cccn2c(=O)c3cc(C(=O)NCc4cccnc4)c(=N)n(C)c3nc12 | -1.19%
C=C(C)CN(CC)CCC(=O)Nc1ccc(OC)cc1OC | 4.6%
CCOC(=O)C(OC(=O)c1sc(=S)n(C)c1C)C(C)=O (stereo unspecified) | -4.85%
CCc1nnc(NC(=O)CSc2nc(C)c3c(c2C#N)CCCC3)s1 | 47.6%
COc1ccc(OC)c(C2/C(=C(\O)c3ccc4c(c3)OCCO4)C(=O)C(=O)N2CCCN(C)C)c1 (stereo unspecified) | 7.35%
CCNC(=O)c1cc2c(=O)n3cccc(C)c3nc2n(CCc2ccccc2)c1=N | 70.5% (active)
COc1ccc(C(=O)CCN2CCCCCC2)cc1 | 2.68%
CC(C(=O)N(C)C)N(C#N)c1nc(N(C)C)nc(N(C)C)n1 (stereo unspecified) | 3.51%
CCOC(=O)CC1=C(C(=O)OCC)C(c2cc(OC)c(OC)cc2OC)C(C#N)=C(N)O1 (stereo unspecified) | -5.45%
COc1cccc(N2CCN(C3CC(=O)N(c4cccc(Cl)c4)C3=O)CC2)c1 (stereo unspecified) | 4.23%
COc1cccc(NC(=O)CSC2=C(C#N)C(c3ccco3)C3=C(CCCC3=O)N2)c1 (stereo unspecified) | 60.1% (active)
